# Measurements: article PMC7862700, “An all-to-all approach to the identification of sequence-specific readers for epigenetic DNA modifications on cytosine”
# Columns and labels:
# Test in all cases: DAPPL (digital affinity profiling via proximity ligation, sequencing); 10 mM Tris-HCl pH 7.5, 50 mM NaCl, 1 mM DTT, 4% glycerol, room temperature, 30 min; GST-TFs on glutathione beads, 16-mer random dsDNA library, 0.1% formaldehyde crosslink after washing; high values mean tight binding
# FLI1 = molecular target: T1, FLI1 (Homo sapiens, UniProt Q01543 1-452); details: protein: recombinant; tags: N-terminal GST; dsDNA, one strand shown
# T1 sequence: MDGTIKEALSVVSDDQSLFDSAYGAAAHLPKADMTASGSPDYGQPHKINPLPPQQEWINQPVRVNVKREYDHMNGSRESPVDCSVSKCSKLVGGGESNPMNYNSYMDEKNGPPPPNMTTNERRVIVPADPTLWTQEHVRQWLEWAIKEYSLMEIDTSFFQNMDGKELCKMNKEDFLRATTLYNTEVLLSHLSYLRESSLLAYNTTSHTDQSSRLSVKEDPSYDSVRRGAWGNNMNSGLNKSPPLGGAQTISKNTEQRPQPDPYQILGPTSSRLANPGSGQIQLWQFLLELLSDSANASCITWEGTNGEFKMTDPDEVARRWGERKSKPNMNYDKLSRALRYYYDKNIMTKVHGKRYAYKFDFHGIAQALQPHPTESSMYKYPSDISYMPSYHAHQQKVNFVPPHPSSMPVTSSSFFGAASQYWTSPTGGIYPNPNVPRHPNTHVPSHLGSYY
# Outline: (§1)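 Each value of binding signal is a hexamer's read frequency for a factor divided by the same hexamer's frequency in the tag-only sample. Barcoded, bead-captured GST fusions of human transcription factors made in yeast were pooled with that sample and incubated with 200 nmole of a random double-stranded 16-mer DNA library in Tris/NaCl/DTT/glycerol buffer at room temperature for 30 min. Washing, 0.1% formaldehyde crosslinking, proximity ligation, PCR and Illumina NextSeq500 sequencing followed.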
# ELK1 = molecular target: T2, ELK1 (Homo sapiens, UniProt P19419 1-428); details: protein: recombinant; tags: N-terminal GST; dsDNA, one strand shown
# T2 sequence: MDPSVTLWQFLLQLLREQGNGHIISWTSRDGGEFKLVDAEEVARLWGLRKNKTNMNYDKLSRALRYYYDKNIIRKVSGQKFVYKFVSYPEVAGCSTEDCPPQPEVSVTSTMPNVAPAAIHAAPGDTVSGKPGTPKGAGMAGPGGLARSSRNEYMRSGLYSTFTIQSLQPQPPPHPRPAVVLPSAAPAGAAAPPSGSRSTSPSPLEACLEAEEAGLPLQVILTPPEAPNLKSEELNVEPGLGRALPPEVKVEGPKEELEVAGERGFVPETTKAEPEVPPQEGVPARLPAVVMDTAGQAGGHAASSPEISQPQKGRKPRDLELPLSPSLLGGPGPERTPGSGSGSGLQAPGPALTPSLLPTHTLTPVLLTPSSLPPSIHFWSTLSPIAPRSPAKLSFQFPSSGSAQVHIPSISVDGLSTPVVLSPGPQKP
# Outline: as §1
# GABPA = molecular target: T3, GABPA (Homo sapiens, UniProt Q06546 1-454); details: protein: recombinant; tags: N-terminal GST; dsDNA, one strand shown
# T3 sequence: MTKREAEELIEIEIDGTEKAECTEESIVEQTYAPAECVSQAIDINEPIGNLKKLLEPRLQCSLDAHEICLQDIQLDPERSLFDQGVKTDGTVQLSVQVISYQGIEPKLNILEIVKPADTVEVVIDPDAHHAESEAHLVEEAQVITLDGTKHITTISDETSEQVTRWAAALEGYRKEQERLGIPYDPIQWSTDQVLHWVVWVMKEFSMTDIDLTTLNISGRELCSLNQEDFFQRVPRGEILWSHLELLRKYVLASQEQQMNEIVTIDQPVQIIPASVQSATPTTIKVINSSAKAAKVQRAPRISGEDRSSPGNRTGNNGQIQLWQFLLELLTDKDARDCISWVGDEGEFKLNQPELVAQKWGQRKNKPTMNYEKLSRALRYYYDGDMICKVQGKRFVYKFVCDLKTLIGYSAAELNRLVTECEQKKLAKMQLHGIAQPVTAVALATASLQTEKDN
# Outline: as §1
# ERG = molecular target: T4, ERG (Homo sapiens, UniProt P11308 1-479); details: protein: recombinant; tags: N-terminal GST; dsDNA, one strand shown
# T4 sequence: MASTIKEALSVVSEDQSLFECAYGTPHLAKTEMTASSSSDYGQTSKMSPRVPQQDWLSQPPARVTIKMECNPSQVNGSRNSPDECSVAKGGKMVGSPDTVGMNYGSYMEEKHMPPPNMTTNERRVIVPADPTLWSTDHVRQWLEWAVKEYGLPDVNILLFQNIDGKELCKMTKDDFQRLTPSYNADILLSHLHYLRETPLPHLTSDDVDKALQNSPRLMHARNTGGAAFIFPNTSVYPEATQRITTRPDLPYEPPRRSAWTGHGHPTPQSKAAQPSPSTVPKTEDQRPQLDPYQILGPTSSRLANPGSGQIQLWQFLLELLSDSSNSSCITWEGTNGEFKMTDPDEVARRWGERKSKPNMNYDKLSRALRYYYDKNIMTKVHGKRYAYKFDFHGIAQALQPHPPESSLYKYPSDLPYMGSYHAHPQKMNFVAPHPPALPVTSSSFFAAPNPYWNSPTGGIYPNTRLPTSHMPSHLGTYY
# Outline: as §1
# ELF1 = ELF1 (Homo sapiens, UniProt P32519 1-619); details: protein: recombinant; tags: N-terminal GST; dsDNA, one strand shown
# Sequence of ELF1 (P32519 whole entry): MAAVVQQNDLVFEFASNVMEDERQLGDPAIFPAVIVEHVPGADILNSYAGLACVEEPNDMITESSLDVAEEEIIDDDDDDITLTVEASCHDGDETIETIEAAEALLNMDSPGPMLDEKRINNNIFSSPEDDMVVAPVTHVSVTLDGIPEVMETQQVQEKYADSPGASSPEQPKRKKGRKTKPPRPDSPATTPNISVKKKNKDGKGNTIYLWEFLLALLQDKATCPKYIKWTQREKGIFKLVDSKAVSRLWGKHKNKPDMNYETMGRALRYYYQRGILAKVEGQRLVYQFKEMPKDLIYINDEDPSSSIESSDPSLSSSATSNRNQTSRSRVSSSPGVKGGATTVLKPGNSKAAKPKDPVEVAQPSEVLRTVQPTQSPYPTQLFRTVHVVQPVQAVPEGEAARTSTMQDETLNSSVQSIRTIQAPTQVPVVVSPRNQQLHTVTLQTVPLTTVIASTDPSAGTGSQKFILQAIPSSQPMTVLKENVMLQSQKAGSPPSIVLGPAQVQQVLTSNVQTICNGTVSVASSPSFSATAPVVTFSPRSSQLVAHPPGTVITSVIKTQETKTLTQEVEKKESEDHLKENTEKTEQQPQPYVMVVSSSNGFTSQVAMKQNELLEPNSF
# Outline: as §1
# EHF = molecular target: T5, EHF (Homo sapiens, UniProt Q9NZC4 1-300); details: protein: recombinant; tags: N-terminal GST; dsDNA, one strand shown
# T5 sequence: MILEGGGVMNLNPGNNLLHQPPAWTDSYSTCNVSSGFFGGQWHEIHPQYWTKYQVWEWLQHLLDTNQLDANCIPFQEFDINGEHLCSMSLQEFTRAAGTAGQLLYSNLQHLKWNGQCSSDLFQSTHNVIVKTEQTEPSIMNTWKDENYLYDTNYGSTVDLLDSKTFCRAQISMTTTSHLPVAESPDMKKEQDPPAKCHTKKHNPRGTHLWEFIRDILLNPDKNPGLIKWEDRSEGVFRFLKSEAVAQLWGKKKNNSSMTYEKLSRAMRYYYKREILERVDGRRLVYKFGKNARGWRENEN
# Outline: as §1
# SPI1 = SPI1 (Homo sapiens, UniProt P17947 1-270); details: protein: recombinant; tags: N-terminal GST; dsDNA, one strand shown
# Outline: as §1
# SPIB = SPIB (Homo sapiens, UniProt Q01892 1-262); details: protein: recombinant; tags: N-terminal GST; dsDNA, one strand shown
# Sequence of SPIB (Q01892 whole entry): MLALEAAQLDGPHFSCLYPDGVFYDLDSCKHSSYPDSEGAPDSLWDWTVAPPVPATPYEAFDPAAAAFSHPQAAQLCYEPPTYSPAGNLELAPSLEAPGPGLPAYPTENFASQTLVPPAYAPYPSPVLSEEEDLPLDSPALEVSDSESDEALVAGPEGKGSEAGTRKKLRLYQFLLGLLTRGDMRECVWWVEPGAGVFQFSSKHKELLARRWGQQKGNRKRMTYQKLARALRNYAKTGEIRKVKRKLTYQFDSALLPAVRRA
# Outline: as §1
# ELK3 = molecular target: T6, ELK3 (Homo sapiens, UniProt P41970 1-407); details: protein: recombinant; tags: N-terminal GST; dsDNA, one strand shown
# T6 sequence: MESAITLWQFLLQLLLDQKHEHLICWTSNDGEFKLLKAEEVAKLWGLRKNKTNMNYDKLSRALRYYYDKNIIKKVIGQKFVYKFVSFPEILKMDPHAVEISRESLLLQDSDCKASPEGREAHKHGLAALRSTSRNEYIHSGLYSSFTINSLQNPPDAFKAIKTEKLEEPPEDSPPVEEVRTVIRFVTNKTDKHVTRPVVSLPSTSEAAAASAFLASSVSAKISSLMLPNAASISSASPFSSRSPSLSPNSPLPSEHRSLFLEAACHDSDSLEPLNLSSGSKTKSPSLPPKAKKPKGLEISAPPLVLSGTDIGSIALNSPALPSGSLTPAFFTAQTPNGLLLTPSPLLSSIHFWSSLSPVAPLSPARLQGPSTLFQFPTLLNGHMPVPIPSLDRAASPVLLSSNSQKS
# Outline: as §1
# FEV = molecular target: T7, FEV (Homo sapiens, UniProt Q99581 1-238); details: protein: recombinant; tags: N-terminal GST; dsDNA, one strand shown
# T7 sequence: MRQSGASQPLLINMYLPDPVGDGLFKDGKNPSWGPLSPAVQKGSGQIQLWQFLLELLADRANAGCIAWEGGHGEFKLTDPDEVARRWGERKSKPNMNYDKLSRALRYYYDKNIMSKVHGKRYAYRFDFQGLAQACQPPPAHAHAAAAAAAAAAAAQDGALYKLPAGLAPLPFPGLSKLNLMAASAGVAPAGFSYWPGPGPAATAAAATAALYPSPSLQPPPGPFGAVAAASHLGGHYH
# Outline: as §1
# ETV5 = ETV5 (Homo sapiens, UniProt P41161 1-510); details: protein: recombinant; tags: N-terminal GST; dsDNA, one strand shown
# Sequence of ETV5 (P41161 whole entry): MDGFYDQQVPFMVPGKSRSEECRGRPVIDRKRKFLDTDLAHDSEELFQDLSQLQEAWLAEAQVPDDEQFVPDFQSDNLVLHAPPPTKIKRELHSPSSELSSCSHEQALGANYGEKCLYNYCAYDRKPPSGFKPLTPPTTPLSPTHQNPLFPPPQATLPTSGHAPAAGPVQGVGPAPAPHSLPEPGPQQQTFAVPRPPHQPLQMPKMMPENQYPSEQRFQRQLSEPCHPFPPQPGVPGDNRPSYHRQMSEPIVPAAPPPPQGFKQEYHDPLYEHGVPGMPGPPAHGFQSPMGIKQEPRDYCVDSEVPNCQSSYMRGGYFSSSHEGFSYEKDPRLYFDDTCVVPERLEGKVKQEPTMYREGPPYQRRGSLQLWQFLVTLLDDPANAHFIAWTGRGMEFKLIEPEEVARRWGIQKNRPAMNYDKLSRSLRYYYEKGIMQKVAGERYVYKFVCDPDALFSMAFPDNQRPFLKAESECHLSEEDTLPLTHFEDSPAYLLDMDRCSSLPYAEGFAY
# Outline: as §1
# HSF1 = HSF1 (Homo sapiens, UniProt Q00613 1-529); details: protein: recombinant; tags: N-terminal GST; chain copies: 3; dsDNA, one strand shown
# Sequence of HSF1 (Q00613 whole entry): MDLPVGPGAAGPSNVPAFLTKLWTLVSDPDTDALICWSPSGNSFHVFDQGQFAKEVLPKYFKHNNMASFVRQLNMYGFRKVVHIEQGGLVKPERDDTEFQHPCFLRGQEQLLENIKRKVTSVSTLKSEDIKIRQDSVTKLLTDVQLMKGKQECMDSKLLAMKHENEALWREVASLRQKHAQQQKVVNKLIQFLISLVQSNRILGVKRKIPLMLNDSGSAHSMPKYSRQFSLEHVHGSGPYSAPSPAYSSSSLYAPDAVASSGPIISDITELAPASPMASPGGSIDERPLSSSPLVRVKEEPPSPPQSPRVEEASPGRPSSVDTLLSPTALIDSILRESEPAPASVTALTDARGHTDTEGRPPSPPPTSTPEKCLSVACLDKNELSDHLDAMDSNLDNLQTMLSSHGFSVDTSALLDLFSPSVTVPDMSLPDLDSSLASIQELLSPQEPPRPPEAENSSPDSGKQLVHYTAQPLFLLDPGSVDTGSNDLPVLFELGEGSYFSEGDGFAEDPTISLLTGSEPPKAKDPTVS
# Outline: as §1
# SPIC = molecular target: T8, SPIC (Homo sapiens, UniProt Q8N5J4 1-248); details: protein: recombinant; tags: N-terminal GST; dsDNA, one strand shown
# T8 sequence: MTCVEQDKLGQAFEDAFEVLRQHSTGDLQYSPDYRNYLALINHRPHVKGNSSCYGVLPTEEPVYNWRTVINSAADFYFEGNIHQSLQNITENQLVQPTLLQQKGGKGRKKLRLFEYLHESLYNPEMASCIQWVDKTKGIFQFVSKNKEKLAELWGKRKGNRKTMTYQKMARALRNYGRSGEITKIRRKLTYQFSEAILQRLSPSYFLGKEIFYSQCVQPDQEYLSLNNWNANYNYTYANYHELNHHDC
# Outline: as §1
# ELF4 = ELF4 (Homo sapiens, UniProt Q99607 1-663); details: protein: recombinant; tags: N-terminal GST; dsDNA, one strand shown
# Sequence of ELF4 (Q99607 whole entry): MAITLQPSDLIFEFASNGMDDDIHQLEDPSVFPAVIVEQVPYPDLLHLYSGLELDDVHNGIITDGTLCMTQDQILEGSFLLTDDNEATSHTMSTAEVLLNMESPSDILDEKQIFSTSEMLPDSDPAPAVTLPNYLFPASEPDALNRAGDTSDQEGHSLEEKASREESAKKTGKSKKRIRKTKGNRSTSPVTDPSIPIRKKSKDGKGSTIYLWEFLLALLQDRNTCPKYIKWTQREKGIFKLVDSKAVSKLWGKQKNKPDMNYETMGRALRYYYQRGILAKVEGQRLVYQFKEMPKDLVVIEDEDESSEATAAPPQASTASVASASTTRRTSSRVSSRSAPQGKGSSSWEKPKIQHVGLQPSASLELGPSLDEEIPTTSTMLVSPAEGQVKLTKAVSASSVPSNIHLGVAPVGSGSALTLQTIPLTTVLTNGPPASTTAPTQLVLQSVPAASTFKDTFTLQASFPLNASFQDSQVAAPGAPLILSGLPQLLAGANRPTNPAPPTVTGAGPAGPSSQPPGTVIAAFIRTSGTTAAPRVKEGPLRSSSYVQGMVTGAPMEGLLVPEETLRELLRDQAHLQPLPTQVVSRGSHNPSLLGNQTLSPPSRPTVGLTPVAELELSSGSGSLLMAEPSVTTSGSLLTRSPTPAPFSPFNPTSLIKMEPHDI
# Outline: as §1
# ELK4 = molecular target: T9, ELK4 (Homo sapiens, UniProt P28324-2 1-405); details: protein: recombinant; tags: N-terminal GST; dsDNA, one strand shown
# T9 sequence: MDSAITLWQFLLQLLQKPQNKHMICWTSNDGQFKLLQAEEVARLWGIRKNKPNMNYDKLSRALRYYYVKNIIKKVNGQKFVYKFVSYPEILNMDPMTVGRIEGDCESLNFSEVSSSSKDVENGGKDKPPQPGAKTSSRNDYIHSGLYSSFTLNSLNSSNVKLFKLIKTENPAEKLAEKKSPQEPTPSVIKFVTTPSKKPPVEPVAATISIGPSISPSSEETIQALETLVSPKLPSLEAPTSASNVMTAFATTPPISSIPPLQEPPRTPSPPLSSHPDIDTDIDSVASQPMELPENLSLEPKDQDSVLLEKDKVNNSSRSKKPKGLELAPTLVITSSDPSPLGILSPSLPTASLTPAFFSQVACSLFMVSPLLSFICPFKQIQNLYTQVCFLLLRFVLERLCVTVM
# Outline: as §1
# ETV2 = molecular target: T10, ETV2 (Homo sapiens, UniProt O00321 1-342); details: protein: recombinant; tags: N-terminal GST; dsDNA, one strand shown
# T10 sequence: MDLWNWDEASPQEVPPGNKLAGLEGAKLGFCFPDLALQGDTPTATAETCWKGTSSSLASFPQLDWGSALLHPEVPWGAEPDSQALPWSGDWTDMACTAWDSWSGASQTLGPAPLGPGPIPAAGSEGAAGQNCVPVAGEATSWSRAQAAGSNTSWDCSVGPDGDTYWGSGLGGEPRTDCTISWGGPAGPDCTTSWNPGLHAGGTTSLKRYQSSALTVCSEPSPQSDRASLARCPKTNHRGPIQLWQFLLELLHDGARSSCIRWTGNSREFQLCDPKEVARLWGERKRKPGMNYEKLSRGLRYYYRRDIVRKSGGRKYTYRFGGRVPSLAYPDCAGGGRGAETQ
# Outline: as §1
# ELF3 = molecular target: T11, ELF3 (Homo sapiens, UniProt P78545 1-371); details: protein: recombinant; tags: N-terminal GST; dsDNA, one strand shown
# T11 sequence: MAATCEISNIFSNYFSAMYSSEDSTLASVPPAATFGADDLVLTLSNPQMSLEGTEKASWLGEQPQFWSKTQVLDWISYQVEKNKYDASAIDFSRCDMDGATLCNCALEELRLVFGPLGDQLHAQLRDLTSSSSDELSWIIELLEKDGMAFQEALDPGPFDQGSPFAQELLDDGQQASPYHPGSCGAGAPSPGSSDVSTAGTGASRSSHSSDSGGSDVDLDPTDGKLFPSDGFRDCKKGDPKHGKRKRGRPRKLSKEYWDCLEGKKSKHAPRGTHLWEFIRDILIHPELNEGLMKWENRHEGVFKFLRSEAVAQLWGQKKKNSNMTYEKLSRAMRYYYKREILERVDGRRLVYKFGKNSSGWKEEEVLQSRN
# Outline: as §1
# CRX = CRX (Homo sapiens, UniProt O43186 1-299); details: protein: recombinant; tags: N-terminal GST; dsDNA, one strand shown
# Sequence of CRX (O43186 whole entry): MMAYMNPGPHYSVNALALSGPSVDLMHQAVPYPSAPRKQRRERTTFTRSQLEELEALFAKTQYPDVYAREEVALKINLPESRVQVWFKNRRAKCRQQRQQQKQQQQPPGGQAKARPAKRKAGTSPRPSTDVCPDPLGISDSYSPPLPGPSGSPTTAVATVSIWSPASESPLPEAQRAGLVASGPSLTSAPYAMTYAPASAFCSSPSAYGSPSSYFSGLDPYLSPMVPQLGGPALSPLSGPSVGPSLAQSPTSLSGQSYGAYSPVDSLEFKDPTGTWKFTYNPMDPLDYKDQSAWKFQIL
# Outline: as §1
# ETV1 = ETV1 (Homo sapiens, UniProt P50549 1-477); details: protein: recombinant; tags: N-terminal GST; dsDNA, one strand shown
# Sequence of ETV1 (P50549 whole entry): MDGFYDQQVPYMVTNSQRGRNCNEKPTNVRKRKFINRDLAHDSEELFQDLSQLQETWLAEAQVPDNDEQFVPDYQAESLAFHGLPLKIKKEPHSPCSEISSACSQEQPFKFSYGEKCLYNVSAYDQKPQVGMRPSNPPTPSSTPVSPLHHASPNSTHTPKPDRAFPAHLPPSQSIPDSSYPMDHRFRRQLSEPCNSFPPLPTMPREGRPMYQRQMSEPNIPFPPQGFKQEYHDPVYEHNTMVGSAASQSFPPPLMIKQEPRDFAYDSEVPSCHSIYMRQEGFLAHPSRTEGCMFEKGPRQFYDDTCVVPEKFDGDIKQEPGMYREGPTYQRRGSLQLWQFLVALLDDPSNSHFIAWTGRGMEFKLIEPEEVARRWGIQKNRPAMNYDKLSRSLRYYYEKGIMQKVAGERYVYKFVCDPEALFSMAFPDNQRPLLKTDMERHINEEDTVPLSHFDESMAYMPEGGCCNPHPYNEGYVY
# Outline: as §1
sequence,measurement,setting,value
ATACTT,binding signal,FLI1,"1.57 fold enrichment (6-mer frequency, TF over GST control)"
same,binding signal,ELK1,"1.6 fold enrichment (6-mer frequency, TF over GST control)"
same,binding signal,GABPA,"1.54 fold enrichment (6-mer frequency, TF over GST control)"
same,binding signal,ERG,"1.68 fold enrichment (6-mer frequency, TF over GST control)"
same,binding signal,ELF1,"1.61 fold enrichment (6-mer frequency, TF over GST control)"
same,binding signal,EHF,"1.71 fold enrichment (6-mer frequency, TF over GST control)"
same,binding signal,SPI1,"1.67 fold enrichment (6-mer frequency, TF over GST control)"
same,binding signal,SPIB,"1.48 fold enrichment (6-mer frequency, TF over GST control)"
same,binding signal,ELK3,"1.7 fold enrichment (6-mer frequency, TF over GST control)"
same,binding signal,FEV,"1.6 fold enrichment (6-mer frequency, TF over GST control)"
same,binding signal,ETV5,"1.6 fold enrichment (6-mer frequency, TF over GST control)"
same,binding signal,HSF1,"1.34 fold enrichment (6-mer frequency, TF over GST control)"
same,binding signal,SPIC,"1.58 fold enrichment (6-mer frequency, TF over GST control)"
same,binding signal,ELF4,"1.55 fold enrichment (6-mer frequency, TF over GST control)"
same,binding signal,ELK4,"1.55 fold enrichment (6-mer frequency, TF over GST control)"
same,binding signal,ETV2,"1.53 fold enrichment (6-mer frequency, TF over GST control)"
same,binding signal,ELF3,"1.58 fold enrichment (6-mer frequency, TF over GST control)"
same,binding signal,CRX,"1.71 fold enrichment (6-mer frequency, TF over GST control)"
same,binding signal,ETV1,"1.72 fold enrichment (6-mer frequency, TF over GST control)"
